This is a sample that favours compounds with a hit; in the whole collection about 2.4% have one here.
D2 PAM-1: D2 dopamine receptor (human) potentiation; HEK293 T-REx D2, calcium flux, EC20 dopamine potentiation; potentiation, % at 10 µM; hit rate 0.34% among 340,000; P14416;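 active = potentiation over 3 SD above the plate norm, cut at about 30% in these data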
Target sequence (P14416 whole entry, looked up): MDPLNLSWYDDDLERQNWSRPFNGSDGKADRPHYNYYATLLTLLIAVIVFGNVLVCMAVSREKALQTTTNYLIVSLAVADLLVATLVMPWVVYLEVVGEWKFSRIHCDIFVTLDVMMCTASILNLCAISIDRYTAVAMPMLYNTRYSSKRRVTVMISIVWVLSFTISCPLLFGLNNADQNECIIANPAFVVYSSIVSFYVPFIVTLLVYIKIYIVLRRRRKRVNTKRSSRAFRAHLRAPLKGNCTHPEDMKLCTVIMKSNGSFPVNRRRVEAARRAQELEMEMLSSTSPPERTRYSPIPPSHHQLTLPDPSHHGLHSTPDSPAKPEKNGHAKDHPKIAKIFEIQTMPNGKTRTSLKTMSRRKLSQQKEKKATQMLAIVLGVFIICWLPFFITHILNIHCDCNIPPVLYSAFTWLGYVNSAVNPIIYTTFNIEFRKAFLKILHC
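Potentiation of an EC20 dopamine calcium response measured kinetically over 180 s, after a preceding 180 s compound-only read flagging agonists. Cells: inducible Hek293 Trex D2 line, 4000/well, cultured overnight at 30 C before dye loading.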
D2 ag-1: human D2 receptor agonism in beta-arrestin assay. P14416. DiscoveRx PathHunter D2 beta-arrestin, luminescence, 90 min; 100% = 57 uM dopamine signal. activation, % (test concentration not listed). hit rate 0.084% among 360,000; in the data active = activation above about 40%; inconclusive = between about 15% and that limit
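Agonist mode: compounds alone added to overnight-plated D2 PathHunter cells for 90 min at 37 C, with 57 uM final dopamine (EC100) defining full response. Beta-arrestin recruitment detected by chemiluminescent reagent, read after 1 h at ambient temperature.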
D2 ag-2: agonists of human D2 dopamine receptor | P14416 | HEK293 T-REx D2 cells, calcium flux agonist mode | activation, % at 2 µM | hit rate 0.53% among 340,000;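 active = activation over 3 SD above normal in the single-dose calcium agonist read, cut at about 30% in these data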
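Agonism is scored from calcium flux in a force-coupled, inducible HEK293 cell line expressing D2, read kinetically for 180 s after compound addition against dopamine controls.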
D2 antagonist: antagonizes the human D2 dopamine receptor; inhibition, % at 10 µM; HEK293 TREx D2 cells, calcium flux, dopamine EC80; P14416; hit rate 2% among 340,000; in the data active = inhibition above about 30%; inactive = below that, where a call was filed
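Tetracycline-induced HEK293 T-REx cells expressing D2 force-coupled to calcium signalling were dye-loaded, exposed to compound for 180 s, then challenged with an EC80 of dopamine; calcium flux was followed kinetically for a further 180 s.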
D2 PAM-2: human D2 receptor positive allosteric modulation; P14416; DiscoveRx D2 beta-arrestin cells, luminescence, 90 min; 100% = 57 uM dopamine signal; potentiation, % (concentration not given with the values); hit rate 0.23% among 360,000; AID 624464; in the data active = potentiation above about 50%; inconclusive = mostly about 30% to 49%
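D2 cells co-treated with compound plus 50 nM dopamine (EC20) for 90 min at 37 deg C to detect potentiation. Beta-arrestin recruitment was read as enzyme-fragment luminescence after 1 h at ambient temperature. Full response was set by 57 uM dopamine.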
A number is an active result; 0 = inactive; ? = inconclusive; - = no result given; ! = a repeat was not active.

SMILES | D2 PAM-1 | D2 ag-1 | D2 ag-2 | D2 antagonist | D2 PAM-2
Cc1ccc(C(=O)Nc2cccc3[nH]c(C(F)(F)F)nc23)cc1 | 0 | 0 | 0 | 34 | 0
CCN1CCN(c2nc3c(C)cccn3c(=O)c2/C=C(\C#N)S(=O)(=O)c2ccccc2)CC1 | - | 0 | 0 | 37.3 | 0
COc1ccc(Nc2nc(C)nc3c2nnn3Cc2ccccc2)cc1OC | 34.5 | 0 | 0 | 0 | 0
CCCc1cc(=O)oc2c3c(cc(OCC(=O)N[C@@H](CSC)C(=O)O)c12)OC(C)(C)CC3 | 0 | 0 | 0 | 0 | 0
CN1C2=C(C#N)C(c3ccccc3)(C(F)(F)F)NC(=O)N2c2ccccc21 (stereo not given) | 0 | 0 | 0 | 32 | 0
CCN(Cc1nc(-c2ccc(OC)cc2)oc1C)S(=O)(=O)c1ccc(C)cc1 | 0 | - | 0 | - | -
COc1ccc(S(=O)(=O)Nc2cccc(-c3ccc(N4CCCC4)nn3)c2)cc1F | 0 | - | 0 | - | -
C=CCn1c(SCC(=O)Nc2cc(C)on2)nc2sc(C)c(C)c2c1=O | - | 0 | - | - | 0
CC(C)(C)N(Cc1ccccc1)C(=O)COC(=O)C1CCN(c2ccc(C(F)(F)F)cn2)CC1 | 59.1 | 0 | 0 | 0 | 0
O=C(OCC(=O)N1CCCc2ccccc21)c1ccc(S(=O)(=O)C(F)F)cc1 | 0 | 0 | 0 | 42 | 0
O=C1c2ccccc2NC(c2cccs2)N1NS(=O)(=O)c1ccccc1 (stereo not given) | 0 | 0 | 0 | 0 | 0
CCC(=O)Nc1ccc(NC(=O)c2ccccc2)nc1 | 0 | 0 | 0 | 32 | 0
CC(C)c1nc2ccc(NC(=O)C34CC5CC(CC(C5)C3)C4)cc2[nH]1 | 0 | 0 | 0 | 33 | 0
COc1ccc(NC(=O)c2cc(S(=O)(=O)N3CCOCC3)cn2C)c(OC)c1 | 0 | 0 | 0 | 41 | 0
CCOC(=O)c1c(S(=O)(=O)N2CCCC(C(=O)N3CCN(c4ccccc4)CC3)C2)c(C)n(C)c1C (stereo not given) | 0 | - | 0 | - | -
CCn1c(SCc2nc3sc(C(=O)O)c(C)c3c(=O)[nH]2)nc2ccccc21 | 0 | 0 | 0 | 0 | 0
O=C1c2ccccc2NC(c2ccccc2)N1NS(=O)(=O)c1ccccc1 (stereo not given) | 0 | 0 | 0 | 0 | 0
CCOC(=O)c1ccc2c(c1)N(C)C(=O)c1ccccc1S2 | 0 | 0 | 0 | 0 | 0
COc1cccc(/C=C/c2nc(C#N)c(N3CCN(C)CC3)o2)c1 | - | - | 0 | - | -
CCO[C@H]1OC(C(=O)O)=C[C@@H](c2csc3ccccc23)[C@@H]1CCCO | 0 | 0 | 0 | 31.6 | 0
CCN(CC)c1ccc(NC(=O)c2cc(S(=O)(=O)N3CCc4ccccc43)cn2C)c(C)c1 | 0 | - | 0 | - | -
O=C(Cc1ccccc1[N+](=O)[O-])NCc1ccc(Cl)cc1Cl | 0 | 0 | 0 | 33 | 0
Cc1nc2nc[nH]n2c(=O)c1NC(=O)CC12CC3CC(CC(C3)C1)C2 | 31.4! | 0 | 0 | 0 | 0
C=CCn1c(=O)[nH]c2cc(C(=O)N3CC=C(c4ccccc4)CC3)ccc2c1=O | 0 | 0 | 0 | 36 | 0
C=CCSc1ncc(CO)n1Cc1ccccc1 | 0 | 0 | 0 | 36.5 | 0
SMILES | D2 PAM-1 | D2 ag-1 | D2 ag-2 | D2 antagonist | D2 PAM-2
COc1ccc(-c2[nH]ncc2CN2CCN(Cc3cccs3)CC2)cc1F | 0 | 0 | 0 | 0 | 0
Cc1ccc(NS(=O)(=O)c2ccc3c(c2)C(=O)c2ccccc2C3=O)c(C)c1 | 0 | 0 | 0 | 0 | 80.6
Cc1cccc(C)c1NC(=O)C(=O)NCCCN1CCOCC1 | - | 0 | - | - | 0
Cc1ccccc1CN1CCN(CCCc2ccccc2)C(CCO)C1 (stereo not given) | 0 | 0 | 0 | 38 | 0
COc1ccccc1N1CCN(Cc2ccc(OC)c(OC)c2OC)CC1 | 0 | 0 | 0 | 81 | 0
OC1(c2cccc(F)c2)CCN(Cc2ccncc2)CC1 | 0 | 0 | 0 | 56 | 0
O=C1c2ccccc2NC(c2ccco2)N1NS(=O)(=O)c1ccccc1 (stereo not given) | 0 | 0 | 0 | 32.9 | 0
CC(O)(c1cccc(F)c1)c1nc(-c2cnc3ccccc3c2)cs1 (stereo not given) | - | 148 | - | - | 65
Cn1c(NCC(O)c2ccccc2)nc2c1c(=O)n(Cc1ccc(Cl)cc1)c(=O)n2C (stereo not given) | 0 | 0 | 0 | 0 | 0
COc1ccc2c(c1)cc1c(=O)n(CC(=O)NCc3ccco3)nc(C)n12 | - | - | 0 | - | -
COc1ccc(-n2nc(C(=O)NCC(=O)NCCCN3CCCCCC3)c3ccccc3c2=O)cc1Cl | 0 | 0 | 0 | 0 | 0
COc1ccc(C/C(N)=N/OC(=O)c2cccc([N+](=O)[O-])c2)cc1 | 0 | 0 | 0 | 0 | 51
C/C(=N\Nc1ccc(Cl)c(C(=O)O)c1)c1ccc(Br)s1 | 0 | 0 | 0 | 47.1 | 0
CC(=O)NC(CC(=O)OCc1ccc([N+](=O)[O-])cc1)c1ccccc1 (stereo not given) | 37 | 0 | 0 | 0 | 0
COc1ccc(OCc2cc(C(=O)N3CCCC(CO)C3)no2)c2ccccc12 (stereo not given) | 0 | 0 | 0 | 0 | 73.5
Cc1ccc(Sc2c(C)nn(C(=O)c3ccc(Cl)cc3)c2C)cc1 | 0 | - | 0 | - | -
Cc1cc(NC(=O)c2ccc3c(c2)C(=O)N(C2CCCCC2)C3=O)no1 | 0 | 0 | 0 | 55.5 | 0
COc1ccc([N+](=O)[O-])cc1NC(=O)Nc1ccccc1 | 0 | 0 | 0 | 37 | 0
CCOC(=O)c1ccccc1NC(=O)Cn1c(=O)n(Cc2nc(-c3ccccc3)no2)c(=O)c2ccccc21 | 0 | - | 0 | - | -
CCCNC(=S)N1CCC(C(=O)c2ccc(F)cc2)CC1 | 34.7 | 0 | 0 | 0 | 0
C=CCN=C1S/C(=C/c2ccc([N+](=O)[O-])cc2)C(=O)N1CC=C | 0 | 0 | 0 | 0 | 0
O=[N+]([O-])c1nn(-c2ccc3c(c2)OCCO3)n(O)c1=NC1CCCC1 | 0 | 0 | 0 | 0 | 74.6
CN(CC(=O)Nc1ccccc1Cl)C(=O)COC(=O)c1ccc([N+](=O)[O-])cc1Cl | 0 | ? | 0 | 0 | 52.9
CCC12CN3CC(CC)(CN(C1)C3c1cccc(OC)c1O)C2=O (stereo not given) | 0 | - | 0 | - | -
CC(C)(C)OC(=O)N1CCC(c2c(C(=O)NCCN3CCc4ccccc4C3)cnn2-c2ccc(F)cc2)CC1 | 0 | - | 0 | - | -
SMILES | D2 PAM-1 | D2 ag-1 | D2 ag-2 | D2 antagonist | D2 PAM-2
CCOC(=O)c1cc(S(=O)(=O)NCc2ccc(C)cc2)[nH]n1 | 0 | - | 0 | - | -
Cc1cccc(NC(=O)CCc2c(C)nc3c(c(C)nn3C(C)(C)C)c2C)c1C | 0 | - | 0 | - | -
OC1(c2ccccc2)CCN(Cc2ccccc2)C2CCCCC21 (stereo not given) | 0 | 0 | 0 | 38 | 0
O=C1C2CCCCN2C(=O)N1CCN1CCN(c2ccc(F)cc2)CC1 (stereo not given) | - | 0 | - | - | 0
CCOC(=O)C1(C)C=C(Nc2ccc(C)cc2)C(=O)N1c1ccccc1 (stereo not given) | - | - | 0 | - | -
CCCSCCCNC(=O)c1ccc2c(c1)nc1n2CCCCC1 | 0 | - | 0 | - | -
CNC(C)C(=O)NC(C(=O)N1CCCC1C(=O)NC1CCCc2ccccc21)C(C)C (stereo not given) | 0 | 0 | 0 | 0 | 0
O=C(NC1CC2CCCC(C1)N2Cc1ccc(F)cc1)c1ccc(F)cc1 (stereo not given) | 0 | 0 | 0 | 75 | 0
CCc1ccc(-c2cc(C)no2)cc1S(=O)(=O)NC(C)Cc1ccco1 (stereo not given) | 84 | 0 | 0 | 0 | 0

Compound activity from PubChem BioAssay.
